Where “and” joins values, the source holds several entries; their conditions need not be identical. Identical values can stand only once. Results filed as inconclusive are left out. A structure can be active in one record and inactive in another. Calls of active or inactive are those of the source. Calls come from the whole dose curve; as a rule, active = well fitted curve in the direction sought with a large enough effect; inconclusive = small, poorly fitted or top-dose-only effect, or another doubt; inactive = no such curve, though single readings can be large; an effect the other way counts as inactive or inconclusive.
How the values were obtained:
[1] = Viability qHTS for spleen associated tyrosine kinase inhibitor (SYKi) naive MV4-11 cells (AID 1963823); conditions: MV4-11 AML viability, CellTiter-Glo luminescence, 72 h; series mostly up to 45 µM; note: nearly all actives have a fitted effect of over 40% in size
How it was run: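 Read-out: CellTiter-Glo luminescence. Exposure: 72 hr, 37 C, 5% CO2, 95% humidity. Cells: MV4-11 without SYK inhibitor history, 500/well, qHTS format.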

[2] = Viability qHTS for spleen associated tyrosine kinase inhibitor (SYKi) drug resistant MV4-11 cells (AID 1963824); conditions: SYKi-resistant MV4-11 viability, CellTiter-Glo, 72 h; series mostly up to 45 µM; note: nearly all actives have a fitted effect of over 35% in size
How it was run: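 CellTiter-Glo luminescence, read 10 min after reagent addition, reports viability after a 72 hr compound exposure. Cells are an MV4-11 line made resistant to SYK inhibition, seeded at 500 per well onto compound-containing plates.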

[3] = Cellular viability qHTS for adrenocortical cancer (ACC) cell line SW-13 (AID 1963989); conditions: SW-13 ACC cells viability, CellTiter-Glo, 48 h; activity (max response): stronger effect = lower value; note: nearly all actives have a fitted effect of over 65% in size;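 for activity (max response): cells grown in serum-free medium with ITS supplement; % is set by controls: 0 for no effect and ±100 for the full control effect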
How it was run: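 SW-13 cells in ITS-supplemented serum-free DMEM were plated overnight, then exposed for 48 h at 37C to compound titrations (up to 46 uM final). Viability was read by CellTiter-Glo luminescence; four-parameter logistic fits gave IC50 and efficacy.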

[4] = Cellular viability qHTS for adrenocortical cancer (ACC) cell line NCI-H295R (AID 1963990); conditions: CellTiter-Glo ATP luminescence, 48 h; series mostly up to 46.1 µM; note: nearly all actives have a fitted effect of over 60% in size
How it was run: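 Luminescent ATP read-out (CellTiter-Glo, 20 min RT) after 48 h drug exposure of NCI-H295R cells; a titration up to 46 uM final. Data normalized to doxorubicin (100% inhibition) and DMSO (0%); 4-parameter fit gives IC50, max response.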
Potency is the fitted concentration of half-maximal effect.

SMILES	Potency [1]	Potency [2]	activity (max response) [3]	Potency [4]	Potency [3]
CC(=O)O/N=C1\C(=O)N(Cc2cc(Cl)ccc2Cl)c2ccc(Cl)cc21	5.9 µM (active)	8.33 µM (active)	-2.12% (inactive)	0.562 µM (active)	–
CC[C@]12C=CCN3CC[C@@]4(c5cc([C@@]6(C(=O)OC)C[C@H]7C[C@@H](C(C)(F)F)CN(Cc8c6[nH]c6ccccc86)C7)c(OC)cc5N(C)[C@H]4[C@@](O)(C(=O)OC)[C@@H]1OC(C)=O)[C@@H]32	0.0555 µM (active)	0.0494 µM (active)	–	0.548 µM (active)	0.123 µM (active)
O=C(O)/C(S)=C/c1ccc(I)cc1	inactive	inactive	9.8% (inactive)	inactive	–
Cc1[nH]nc2ncc(C(=O)N3CCC[C@H]3c3ccc(Cl)cc3)cc12	5.25 µM (active)	2.95 µM (active)	-6.61% (inactive)	inactive	–
COc1ccc(Cc2cnc(N)nc2N)cc1OC	inactive	inactive	8.41% (inactive)	inactive	–
CN(C(=O)c1c(O)c2ccccc2n(C)c1=O)c1ccccc1	inactive	11.9 µM (active) and inactive	3.23% (inactive) and -16.1% (inactive)	inactive	–
C[C@@H](C(=O)Nc1ccc(Cl)cc1)C1CCC(c2ccnc3ccc(F)cc23)CC1 (stereo partly specified)	18.6 µM (active)	14.8 µM (active)	–	25.1 µM (active)	25.1 µM (active)
Nc1c(NC/C=C\COc2cc(CN3CCCCC3)ccn2)c(=O)c1=O	inactive	inactive	4.55% (inactive)	inactive	–
CC(C)Oc1ccc(C(=O)N[C@H](CNC(=O)CN(C)C)Cc2ccc(-c3cn4cccc([C@H](C)O)c4n3)cc2)cc1Cl	0.0263 µM (active)	0.0295 µM (active)	–	0.316 µM (active)	0.0316 µM (active)

Reference: PubChem BioAssay (NCATS)
